The record followed here is ChEMBL document CHEMBL5308541, “MAIP: An Open-Source Tool to Enrich High-Throughput Screening Output and Identify Novel, Druglike Molecules with Antimalarial Activity” (ACS Med Chem Lett, 2023).

Screen size: about 150,000 compounds; about 540 (0.36%) showed an effect of 50% or more. For the sample, strong results were picked, then their nearest neighbours and some compounds at random.

This experiment deals with Plasmodium falciparum. As to the kind of experiment: Primary screen in NF54 nanoGlo assay, in single point, at 2uM, 72h; a lower Z score goes with more inhibition. The class given is functional, Erythrocyte. The conditions noted are these: timepoint 72 hour.
As to `CC(C)(C)c1ccc(CNC[C@H](O)c2ccc(F)cc2F)cc1`, the “% Inhibition” value is reported as 94% and the Z score was -16.43.
Regarding `CC(C)c1nc(N2CCC[C@@]3(CCNC3)C2)c2cc[nH]c2n1`, the “% Inhibition” value is given as 2% and the Z score was -0.48.
For `c1ccc(-c2cncnc2N2CC[C@]3(CCNC3)C2)cc1` the same measures were -14% and 2.09.
For the compound `CN(C)CC12CNCC1CN(c1ccnc3cc(Cl)ccc13)C2` (centres undefined), the “% Inhibition” value came to 97% and the Z score was -19.2.
On to `Fc1ccc(N2CC[C@H](CN3CCC(c4c[nH]c5ccccc45)(c4c[nH]c5ccccc45)CC3)C2)cc1`, for which the “% Inhibition” value is 95% and the Z score is recorded as -18.87.
For `Cc1ccc(CNc2ncnc(N)c2Cl)c(N2CCCC2)n1` the same measures were 50% and -8.64.
Taken in the same sequence, the figures for `CCc1nnc(NCc2ccc(C)nc2N2CCCC2)nc1CC` were -19% and 2.94.
Taken in the same sequence, the figures for `O[C@@H](CNCc1ccc2c(c1)CCO2)c1ccc(F)c(F)c1` were 72% and -12.64.
For the compound `Cc1ccc([C@@H](O)CNCc2cc(O)cc(Cl)c2)cc1`, the “% Inhibition” value is on record as 7% and the Z score is -1.59.
Take `Fc1ccc(C2=CCN(C[C@@H]3CCCN4CCCC[C@H]34)CC2)cc1`: the “% Inhibition” value was 0% and the Z score is -0.03.
Take `CN1CCN(c2ccc(C(F)(F)F)cc2NCc2cnc[nH]2)CC1`: the “% Inhibition” value was determined as 52% and the Z score is given as -7.95.
Consider `Clc1ccc(CNCCN2CCC3(C2)OCCO3)c2ncccc12`, for which the “% Inhibition” value was -1% and the Z score turned out to be 0.17.
